Measured values: the supplement of paper PMC8728848
Only a selection was taken, and the strongest signals are over-represented in it overall.

Columns and labels:
Assay in all cases: glycan array binding signal (z-score within array); higher = stronger binding
Conditions in all cases: glycan notation: IUPAC condensed, linker removed
[1] = molecular target: Fuc(a1-2)Gal(b1-4)GlcNAc(b1-2)Man(a1-3)[Fuc(a1-2)Gal(b1-4)GlcNAc(b1-2)Man(a1-6)]Man(b1-4)GlcNAc(b1-4)GlcNAc
Summary of the method: (§1)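 The binding signal is a Z-score computed within each array and averaged over linkers. Arrays of the same protein sequence at different concentrations or buffers were also averaged together. Data originate from 3228 arrays in the Consortium for Functional Glycomics database, kept only where the protein sequence was available.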

[2] = molecular target: Fuc(a1-2)Gal6S(b1-4)Glc6S
Summary of the method: as §1

[3] = molecular target: Fuc(a1-2)[Gal(a1-4)]Gal(b1-4)GlcNAc
Summary of the method: as §1

[4] = molecular target: Fuc(a1-3)[Gal3S(b1-4)]Glc6S
Summary of the method: as §1

[5] = molecular target: Fuc(a1-3)[Gal3S(b1-4)]GlcNAc6S
Summary of the method: as §1

[6] = molecular target: Fuc(a1-3)[GalNAc(b1-4)]GlcNAc
Summary of the method: as §1

Fuc(a1-4)GlcNAc = molecular target: Fuc(a1-4)GlcNAc
Summary of the method: as §1

[7] = molecular target: Gal(a1-3)Gal(b1-4)[Fuc(a1-3)]GlcNAc
Summary of the method: as §1

Gal(b1-3)Gal = molecular target: Gal(b1-3)Gal
Summary of the method: as §1

[8] = molecular target: Gal(b1-3)GalNAc(b1-4)Gal(b1-4)Glc
Summary of the method: as §1

[9] = molecular target: Gal(b1-3)GlcNAc(b1-2)Man(a1-3)[Gal(b1-3)GlcNAc(b1-2)Man(a1-6)]Man(b1-4)GlcNAc(b1-4)[Fuc(a1-6)]GlcNAc
Summary of the method: as §1

[10] = molecular target: Gal(b1-3)GlcNAc(b1-3)Gal(b1-4)Glc
Summary of the method: as §1

[11] = molecular target: Gal(b1-3)[Fuc(a1-4)]GlcNAc(b1-3)Gal(b1-4)GlcNAc
Summary of the method: as §1

[12] = molecular target: Gal(b1-4)GalNAc(a1-3)[Fuc(a1-2)]Gal(b1-4)GlcNAc
Summary of the method: as §1

[13] = molecular target: Gal(b1-4)GlcNAc(b1-6)Gal(b1-4)GlcNAc
Summary of the method: as §1

Gal3S(b1-3)GlcNAc = molecular target: Gal3S(b1-3)GlcNAc
Summary of the method: as §1

Gal3S(b1-4)Glc6S = molecular target: Gal3S(b1-4)Glc6S
Summary of the method: as §1

[14] = molecular target: Gal3S(b1-4)[Fuc(a1-3)]Glc
Summary of the method: as §1

Gal3S4S(b1-4)GlcNAc = molecular target: Gal3S4S(b1-4)GlcNAc
Summary of the method: as §1

Gal3S6S(b1-4)GlcNAc6S = molecular target: Gal3S6S(b1-4)GlcNAc6S
Summary of the method: as §1

Glc(a1-4)Glc = molecular target: Glc(a1-4)Glc
Summary of the method: as §1

Glc(a1-6)Glc(a1-6)Glc = molecular target: Glc(a1-6)Glc(a1-6)Glc
Summary of the method: as §1

GlcA(b1-3)Gal = molecular target: GlcA(b1-3)Gal
Summary of the method: as §1

[15] = molecular target: GlcNAc(b1-3)Gal(b1-4)GlcNAc(b1-3)Gal(b1-4)GlcNAc
Summary of the method: as §1

GlcNAc(b1-4)GlcNAc = molecular target: GlcNAc(b1-4)GlcNAc
Summary of the method: as §1

[16] = molecular target: GlcNAc(b1-4)GlcNAc(b1-4)GlcNAc
Summary of the method: as §1

[17] = molecular target: GlcNAc(b1-6)Gal(b1-4)GlcNAc
Summary of the method: as §1

[18] = molecular target: Man(a1-2)Man(a1-2)Man(a1-6)[Man(a1-3)]Man
Summary of the method: as §1

[19] = molecular target: Neu5Ac(a2-3)Gal(b1-3)GalNAc
Summary of the method: as §1

[20] = molecular target: Neu5Ac(a2-3)Gal(b1-3)GalNAc(b1-4)[Neu5Ac(a2-3)]Gal(b1-4)Glc
Summary of the method: as §1

[21] = molecular target: Neu5Ac(a2-3)Gal(b1-3)GalNAc6S
Summary of the method: as §1

[22] = molecular target: Neu5Ac(a2-3)Gal(b1-3)GlcNAc
Summary of the method: as §1

[23] = molecular target: Neu5Ac(a2-3)Gal(b1-3)[Fuc(a1-4)]GlcNAc(b1-3)Gal(b1-3)[Fuc(a1-4)]GlcNAc
Summary of the method: as §1

[24] = molecular target: Neu5Ac(a2-3)Gal(b1-4)GlcNAc(b1-2)Man(a1-3)[Neu5Ac(a2-6)Gal(b1-4)GlcNAc(b1-2)Man(a1-6)]Man(b1-4)GlcNAc(b1-4)GlcNAc
Summary of the method: as §1

Neu5Ac(a2-6)Gal(b1-4)Glc = molecular target: Neu5Ac(a2-6)Gal(b1-4)Glc
Summary of the method: as §1

[25] = molecular target: Neu5Ac(a2-6)Gal(b1-4)GlcNAc(b1-2)Man(a1-3)[GlcNAc(b1-2)Man(b1-4)GlcNAc(b1-2)Man(a1-6)]Man(b1-4)GlcNAc(b1-4)GlcNAc
Summary of the method: as §1

[26] = molecular target: Neu5Ac(a2-6)Gal(b1-4)GlcNAc(b1-2)Man(a1-3)[Man(a1-6)]Man(b1-4)GlcNAc(b1-4)GlcNAc
Summary of the method: as §1

[27] = molecular target: Neu5Ac(a2-6)Gal(b1-4)GlcNAc(b1-3)Gal(b1-4)GlcNAc
Summary of the method: as §1

[28] = molecular target: Neu5Ac(a2-8)Neu5Ac(a2-3)[GalNAc(b1-4)]Gal(b1-4)Glc
Summary of the method: as §1

Neu5Gc(a2-3)Gal(b1-4)Glc = molecular target: Neu5Gc(a2-3)Gal(b1-4)Glc
Summary of the method: as §1

Binder: GIINTLQKYYCRVRGGRCAVLSCLPKEEQIGKCSTRGRKCCRRKK [Beta-Defensin 3 (Homo sapiens), P81534]
- glycan array binding signal (z-score) [1]: -0.692
- glycan array binding signal (z-score) [2]: 5.67
- glycan array binding signal (z-score) [3]: -0.449
- glycan array binding signal (z-score) [4]: 3.57
- glycan array binding signal (z-score) [5]: 8.21
- glycan array binding signal (z-score) [6]: -0.467
- glycan array binding signal (z-score) (Fuc(a1-4)GlcNAc): -0.369
- glycan array binding signal (z-score) [7]: -0.233
- glycan array binding signal (z-score) (Gal(b1-3)Gal): 0.134
- glycan array binding signal (z-score) [8]: -0.315
- glycan array binding signal (z-score) [9]: -0.62
- glycan array binding signal (z-score) [10]: -0.348
- glycan array binding signal (z-score) [11]: -0.493
- glycan array binding signal (z-score) [12]: -0.395
- glycan array binding signal (z-score) [13]: -0.485
- glycan array binding signal (z-score) (Gal3S(b1-3)GlcNAc): 0.98
- glycan array binding signal (z-score) (Gal3S(b1-4)Glc6S): 4.37
- glycan array binding signal (z-score) [14]: 0.062
- glycan array binding signal (z-score) (Gal3S4S(b1-4)GlcNAc): 4.31
- glycan array binding signal (z-score) (Gal3S6S(b1-4)GlcNAc6S): 3.11
- glycan array binding signal (z-score) (Glc(a1-4)Glc): 0.053
- glycan array binding signal (z-score) (Glc(a1-6)Glc(a1-6)Glc): -0.18
- glycan array binding signal (z-score) (GlcA(b1-3)Gal): 1.72
- glycan array binding signal (z-score) [15]: -0.356
- glycan array binding signal (z-score) (GlcNAc(b1-4)GlcNAc): -0.569
- glycan array binding signal (z-score) [16]: -0.463
- glycan array binding signal (z-score) [17]: -0.369
- glycan array binding signal (z-score) [18]: -0.442
- glycan array binding signal (z-score) [19]: -0.221
- glycan array binding signal (z-score) [20]: -0.555
- glycan array binding signal (z-score) [21]: 1.18
- glycan array binding signal (z-score) [22]: -0.304
- glycan array binding signal (z-score) [23]: -0.364
- glycan array binding signal (z-score) [24]: -0.484
- glycan array binding signal (z-score) (Neu5Ac(a2-6)Gal(b1-4)Glc): -0.294
- glycan array binding signal (z-score) [25]: -0.583
- glycan array binding signal (z-score) [26]: -0.313
- glycan array binding signal (z-score) [27]: -0.64
- glycan array binding signal (z-score) [28]: -0.591
- glycan array binding signal (z-score) (Neu5Gc(a2-3)Gal(b1-4)Glc): -0.025
